Results filed as inconclusive are left out. The source made the active and inactive calls. Unless noted, calls come from the whole dose curve; as a rule, active = well fitted curve in either direction with a large enough effect (not every such curve was filed as active); inconclusive = small, poorly fitted or top-dose-only effect, or another doubt; inactive = flat fitted curve, though single readings scatter.
Legend:
[1] = biological target: Lysosomal acid glucosylceramidase (Homo sapiens) (UniProt P04062); test: Glucocerebrosidase-p2 (AID 348; in the data active = potency below about 10 µM; note: potency is the fitted concentration of half-maximal effect); conditions: purified GBA, blue fluorogenic substrate, 40 min
Sequence of Lysosomal acid glucosylceramidase (Homo sapiens) (P04062 whole entry, looked up): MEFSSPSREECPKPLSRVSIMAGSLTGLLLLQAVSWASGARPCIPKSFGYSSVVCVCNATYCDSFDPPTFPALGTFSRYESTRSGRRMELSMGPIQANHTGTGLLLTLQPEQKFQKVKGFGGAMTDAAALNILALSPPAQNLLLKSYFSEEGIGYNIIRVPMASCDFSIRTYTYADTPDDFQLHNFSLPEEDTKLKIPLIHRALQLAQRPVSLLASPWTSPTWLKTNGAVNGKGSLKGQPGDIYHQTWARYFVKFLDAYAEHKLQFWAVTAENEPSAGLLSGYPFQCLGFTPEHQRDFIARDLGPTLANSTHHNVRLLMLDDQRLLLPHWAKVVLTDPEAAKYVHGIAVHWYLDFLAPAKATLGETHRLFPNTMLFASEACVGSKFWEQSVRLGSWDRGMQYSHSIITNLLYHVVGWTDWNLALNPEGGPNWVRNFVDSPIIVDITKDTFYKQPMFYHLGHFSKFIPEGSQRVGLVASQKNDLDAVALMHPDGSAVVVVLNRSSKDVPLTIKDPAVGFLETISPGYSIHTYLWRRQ
Method in brief: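 Compounds titrated from 0.6 nM upwards against 0.2 nM enzyme in pH 5.9 citric acid/KH2PO4, taurocholate, tween-20; blue fluorogenic substrate 80 uM, 40 min room temperature, stopped and read Ex 365/Em 440 for AC50.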

[2] = AP1 Signaling Pathway (AID 357); conditions: ME-180 AP-1-bla reporter, EGF-induced, beta-lactamase ratio, 5 h; at 7.69 µM (top of the series) unless noted; note: % is set by controls: 0 for no effect and ±100 for the full control effect
Method in brief: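 AP-1-bla ME-180 cells with beta-lactamase reporter under AP-1 response element, stimulated with EC50 EGF; compounds titrated, 5 hours at 37 degrees Celsius. CCF4 read at 460/530 nm ratio; positive and negative modulators judged by AC50.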

[3] = Stat Signaling Pathway (AID 446); conditions: ME-180 SIE beta-lactamase reporter, IL-6 stimulated, 5 h; at 7.69 µM (top of the series) unless noted;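 note: ME-180 cervical cancer cells given 40 pM IL-6 alongside compound; SIE-controlled beta-lactamase reporter measured as 460/530 nm FRET emission ratio; % is set by controls: 0 for no effect and ±100 for the full control effect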
Method in brief: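 Screening format detects activators and inhibitors alike: ME-180 SIE-bla cells stimulated at 40 pM IL-6 for 5 hrs with compound, then dual-emission beta-lactamase read at 405 nm excitation.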

[4] = biological target: Glucocorticoid receptor (Homo sapiens) (UniProt P04150); test: GR-EFC Redistribution (AID 451; calls by dose curve; note: potency is the fitted concentration of half-maximal effect); conditions: CHO-K1 GR-EFC translocation, beta-gal luminescence, 2 h
Sequence of Glucocorticoid receptor (Homo sapiens) (P04150 whole entry, looked up, the tested form may be a part): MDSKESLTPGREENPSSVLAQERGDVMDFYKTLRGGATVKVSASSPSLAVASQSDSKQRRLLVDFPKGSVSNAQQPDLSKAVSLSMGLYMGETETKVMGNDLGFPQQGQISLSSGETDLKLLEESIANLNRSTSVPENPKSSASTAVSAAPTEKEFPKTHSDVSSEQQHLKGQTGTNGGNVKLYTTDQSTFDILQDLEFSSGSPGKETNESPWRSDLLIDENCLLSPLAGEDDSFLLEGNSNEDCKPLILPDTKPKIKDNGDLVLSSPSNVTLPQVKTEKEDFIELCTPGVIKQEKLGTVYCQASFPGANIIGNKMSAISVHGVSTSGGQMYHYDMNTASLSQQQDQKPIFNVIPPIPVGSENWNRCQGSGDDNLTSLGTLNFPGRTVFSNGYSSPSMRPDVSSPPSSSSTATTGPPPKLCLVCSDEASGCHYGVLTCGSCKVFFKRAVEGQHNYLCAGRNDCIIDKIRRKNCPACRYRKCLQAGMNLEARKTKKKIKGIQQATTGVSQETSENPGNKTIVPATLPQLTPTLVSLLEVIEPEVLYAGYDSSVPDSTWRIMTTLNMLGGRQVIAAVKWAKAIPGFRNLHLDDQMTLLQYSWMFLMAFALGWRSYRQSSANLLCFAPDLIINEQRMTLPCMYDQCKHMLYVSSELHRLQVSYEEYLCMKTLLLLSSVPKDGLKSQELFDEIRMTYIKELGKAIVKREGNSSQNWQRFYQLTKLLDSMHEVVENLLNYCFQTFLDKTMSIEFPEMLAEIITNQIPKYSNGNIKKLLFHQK
Method in brief: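 CHO-K1 cells stably expressing nuclear-localized β-gal enzyme acceptor and GR fused C-terminally to the enzyme donor fragment; ligand-driven nuclear translocation restores β-gal by complementation. Compounds titrated up to 46 uM final, 2 h at 37 °C; luminescence read.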

[5] = biological target: Mitogen-activated protein kinase 10 (Mus musculus) (UniProt Q61831); test: JNK3 AlphaScreen Assay (AID 530); conditions: JNK3 lysate, c-Jun phosphorylation; series mostly up to 57.1 µM;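 note: kinase came from lysate of stimulated human HepG2 cells; signal reports phosphorylation of biotinylated GST-cJun 1-79 at Ser73 with 10 µM ATP; % is set by controls: 0 for no effect and ±100 for the full control effect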
Method in brief: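 Inhibitors reduce antibody binding to phosphorylated biotin-cJun, lowering AlphaScreen luminescence. Lysates from HepG2 cells pre-activated by IL-1beta plus TNF-alpha supplied JNK3; compounds were titrated.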

[6] = biological target: 3',5'-cyclic-AMP phosphodiesterase 4B (Homo sapiens) (UniProt Q07343); test: qHTS Assay for Inhibitors of PDE-IV (AID 607; active = well fitted activation curve with a large enough effect in the main read-out, with a control signal flat, not every such curve was filed as active; note: % of control where 0% means no effect); conditions: HEK293 ACTOne CNG channel cells, membrane potential fluorescence; series mostly up to 22.9 µM
Sequence of 3',5'-cyclic-AMP phosphodiesterase 4B (Homo sapiens) (Q07343 whole entry, looked up): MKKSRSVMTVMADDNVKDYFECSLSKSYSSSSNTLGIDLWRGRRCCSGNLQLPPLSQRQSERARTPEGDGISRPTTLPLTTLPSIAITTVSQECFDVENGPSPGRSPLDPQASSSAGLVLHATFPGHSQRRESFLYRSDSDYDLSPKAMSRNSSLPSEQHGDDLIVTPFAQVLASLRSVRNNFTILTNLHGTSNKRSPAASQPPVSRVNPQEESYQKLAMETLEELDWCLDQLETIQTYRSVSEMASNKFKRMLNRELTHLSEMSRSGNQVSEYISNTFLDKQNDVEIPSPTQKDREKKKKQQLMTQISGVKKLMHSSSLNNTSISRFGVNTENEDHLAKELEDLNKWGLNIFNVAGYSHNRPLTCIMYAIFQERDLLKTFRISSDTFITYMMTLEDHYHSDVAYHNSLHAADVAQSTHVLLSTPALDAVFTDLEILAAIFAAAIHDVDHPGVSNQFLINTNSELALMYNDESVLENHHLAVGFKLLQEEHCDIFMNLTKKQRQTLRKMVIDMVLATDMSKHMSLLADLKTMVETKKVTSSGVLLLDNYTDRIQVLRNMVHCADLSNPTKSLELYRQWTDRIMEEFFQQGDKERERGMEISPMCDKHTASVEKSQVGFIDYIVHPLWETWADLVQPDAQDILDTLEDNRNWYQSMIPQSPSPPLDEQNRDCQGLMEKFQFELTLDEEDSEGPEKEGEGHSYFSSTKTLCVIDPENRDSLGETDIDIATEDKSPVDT
Method in brief: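 The readout is membrane depolarisation from a cAMP-sensing CNG channel, detected with a potential dye at ex 535/em 590. Cells were HEK293-derived (endogenous PDE-IV) at 1000 cells/well, titrated up to 22.9 uM final.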

[7] = Primary qHTS for small molecule stabilizers of the endoplasmic reticulum resident proteome: Secreted ER Calcium Modulated Protein (SERCaMP) assay (AID 1508630; active = well fitted curve in the direction sought with a large enough effect; an effect the other way counts as inactive or inconclusive; note: % is set by controls: 0 for no effect and ±100 for the full control effect); conditions: SH-SY5Y GLuc-SERCaMP (Gaussia luciferase released on ER calcium loss) secretion, thapsigargin, luminescence; series mostly up to 38.4 µM
Method in brief: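 GLuc-SERCaMP-expressing SH-SY5Y cells, pretreated 16 h with compound, are challenged with thapsigargin to empty ER calcium stores; after 4 h, coelenterazine is added directly to the medium and luminescence is imaged.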

[8] = biological target: Cytochrome P450 3A4 (Homo sapiens) (UniProt P08684); test: qHTS Assay for Inhibitors and Substrates of Cytochrome P450 3A4 (AID 884; active = well fitted curve in the direction sought with a large enough effect; an effect the other way counts as inactive or inconclusive; note: nearly all actives have a fitted effect of over 50% in size; note: potency is the fitted concentration of half-maximal effect); conditions: recombinant CYP3A4, Luciferin-PPXE luminescence; series mostly up to 57.1 µM
Sequence of Cytochrome P450 3A4 (Homo sapiens) (P08684 whole entry, looked up): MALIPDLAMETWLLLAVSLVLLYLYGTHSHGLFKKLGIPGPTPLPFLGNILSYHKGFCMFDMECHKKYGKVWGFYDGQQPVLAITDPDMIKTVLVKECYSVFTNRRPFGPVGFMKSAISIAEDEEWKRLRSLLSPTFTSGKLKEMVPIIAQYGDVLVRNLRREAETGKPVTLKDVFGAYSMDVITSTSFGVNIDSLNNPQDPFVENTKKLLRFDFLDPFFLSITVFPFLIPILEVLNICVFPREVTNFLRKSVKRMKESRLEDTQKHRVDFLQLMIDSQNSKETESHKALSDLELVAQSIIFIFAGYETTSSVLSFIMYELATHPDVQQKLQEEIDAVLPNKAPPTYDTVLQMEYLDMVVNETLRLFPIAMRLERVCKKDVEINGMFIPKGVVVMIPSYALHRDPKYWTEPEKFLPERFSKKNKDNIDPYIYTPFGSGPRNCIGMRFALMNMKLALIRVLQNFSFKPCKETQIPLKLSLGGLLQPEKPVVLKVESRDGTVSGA
Method in brief: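 20 nM human CYP3A4 with 25 uM Luciferin-PPXE (at KM) in 200 mM KPO4, preincubated 10 min with compound; NADPH regeneration started a 60 min RT reaction. Luciferin detected by luminescence, normalized to 57 uM ketoconazole as full inhibition.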

[9] = biological target: Cytochrome P450 3A4 (Homo sapiens) (UniProt P08684); test: qHTS Assay for Activators of Cytochrome P450 3A4 (AID 885; active = well fitted curve in the direction sought with a large enough effect; an effect the other way counts as inactive or inconclusive; note: nearly all actives have a fitted effect of over 65% in size; note: potency is the fitted concentration of half-maximal effect); conditions: recombinant CYP3A4, Luciferin-PPXE luminescence, 60 min; series mostly up to 57.1 µM
Method in brief: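 Steps: enzyme/substrate mix dispensed; compound added, 10 min RT; NADPH regeneration solution added, 60 min RT; luciferin detection buffer stops reaction; 20 min later luminescence measured.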

[10] = biological target: Cytochrome P450 1A2 (Homo sapiens) (UniProt P05177); test: p450-cyp1a2 (AID 410; calls by dose curve; note: potency is the fitted concentration of half-maximal effect;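 for activity change, negative = inhibition: -100% = full effect of reference inhibitor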); conditions: recombinant CYP1A2, luciferin-ME demethylation, luminescence; series mostly up to 57 µM
Sequence of Cytochrome P450 1A2 (Homo sapiens) (P05177 whole entry, looked up): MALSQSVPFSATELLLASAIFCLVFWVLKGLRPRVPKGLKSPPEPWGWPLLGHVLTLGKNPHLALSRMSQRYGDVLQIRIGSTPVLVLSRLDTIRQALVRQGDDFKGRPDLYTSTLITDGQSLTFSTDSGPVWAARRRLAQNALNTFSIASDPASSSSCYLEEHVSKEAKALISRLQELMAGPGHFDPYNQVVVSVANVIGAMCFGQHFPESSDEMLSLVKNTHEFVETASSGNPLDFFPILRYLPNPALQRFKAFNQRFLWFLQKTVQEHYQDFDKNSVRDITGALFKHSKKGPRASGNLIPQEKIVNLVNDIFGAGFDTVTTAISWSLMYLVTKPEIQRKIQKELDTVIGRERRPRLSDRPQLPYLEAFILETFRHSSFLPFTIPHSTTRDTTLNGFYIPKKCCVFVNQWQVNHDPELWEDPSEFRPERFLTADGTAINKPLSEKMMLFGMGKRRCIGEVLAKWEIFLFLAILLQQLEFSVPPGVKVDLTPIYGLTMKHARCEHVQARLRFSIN
Method in brief: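 20nM CYP1A2 with 100uM Luciferin-ME (at Km) in 100mM KPO4; compound preincubated 10 min, NADPH regeneration added, 60 min at room temperature. Luciferin quantified by luminescence after detection reagent; normalized to 57 uM furafylline.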

[11] = biological target: Glucocorticoid receptor (Homo sapiens) (UniProt P04150); test: GR-GFP Redistribution (AID 450;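 active = compounds whose dose series gives a full or clear partial fitted curve of increased nuclear translocation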; note: potency is the fitted concentration of half-maximal effect); conditions: U2OS GR-GFP nuclear translocation, laser cytometry, 2 h
[12] = NFAT Signaling Pathway (AID 444); conditions: Jurkat NFAT-bla M1, carbachol, beta-lactamase ratio, 5 h; at 7.69 µM (top of the series) unless noted
Method in brief: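 Jurkat cells carrying an NFAT-driven β-lactamase reporter and co-transfected muscarinic M1 receptor were treated with compound plus carbachol (1 uM final, an EC50 level) for 5 h at 37 °C. CCF4 loading followed for 1 h at RT; 460/530 nm ratio gave %activity.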

[13] = biological target: Cytochrome P450 2C9 (Homo sapiens) (UniProt P11712); test: qHTS Assay for Inhibitors and Substrates of Cytochrome P450 2C9 (AID 883; active = well fitted curve in the direction sought with a large enough effect; an effect the other way counts as inactive or inconclusive; note: nearly all actives have a fitted effect of over 60% in size; note: potency is the fitted concentration of half-maximal effect); conditions: recombinant CYP2C9, luciferin-H luminescence, 60 min; series mostly up to 57.1 µM
Sequence of Cytochrome P450 2C9 (Homo sapiens) (P11712 whole entry, looked up): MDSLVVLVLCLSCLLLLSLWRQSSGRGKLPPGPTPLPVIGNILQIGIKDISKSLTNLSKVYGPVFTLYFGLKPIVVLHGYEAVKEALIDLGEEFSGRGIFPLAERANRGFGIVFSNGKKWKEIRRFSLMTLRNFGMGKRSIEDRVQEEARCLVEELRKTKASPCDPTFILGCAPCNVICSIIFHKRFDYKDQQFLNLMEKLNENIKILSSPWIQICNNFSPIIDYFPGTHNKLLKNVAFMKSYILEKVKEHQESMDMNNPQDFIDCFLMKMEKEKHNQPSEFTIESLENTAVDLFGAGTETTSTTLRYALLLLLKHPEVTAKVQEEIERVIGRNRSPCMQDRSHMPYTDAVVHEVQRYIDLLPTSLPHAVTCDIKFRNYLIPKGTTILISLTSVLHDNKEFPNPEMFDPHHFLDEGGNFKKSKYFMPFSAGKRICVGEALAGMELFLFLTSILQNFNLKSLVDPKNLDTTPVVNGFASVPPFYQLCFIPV
Method in brief: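 CYP2C9 deoxyluciferin hydroxylation, 37C, 60 min with NADPH regeneration; 10nM enzyme, 100uM Luciferin-H (KM). Glo detection reagent stopped reaction; luminescence normalized to sulphaphenazole (57uM) full inhibition.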

[14] = Confirmation and Secondary Assay for Modulators of Hemoglobin Beta Chain Splicing at IVS2 654 locus (AID 910; active = well fitted curve in the direction sought with a large enough effect; an effect the other way counts as inactive or inconclusive; note: % of control where 0% means no effect); conditions: HeLa EGFP-654 splicing reporter, GFP fluorescence, 48 h; series mostly up to 38.3 µM
Method in brief: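 HeLa cells stably carrying EGFP interrupted by mutant beta-globin IVS2-654 intron (CMV-driven) were treated with compound for 2 days at 37C; corrected splicing was scored as total peak GFP intensity per well (488 nm excitation, 500-520 nm emission).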

[15] = Confirmation and Secondary Assay for Modulators of Hemoglobin Beta Chain Splicing at IVS2 705 locus (AID 930; active = well fitted curve in the direction sought with a large enough effect; an effect the other way counts as inactive or inconclusive;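 note: HeLa cells stably expressing the EGFP-705 splicing reporter; GFP fluorescence per well restored by corrected splicing of the IVS2-705 intron in EGFP; % of control where 0% means no effect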); conditions: HeLa EGFP-705 splicing reporter, GFP fluorescence, 48 h; series mostly up to 38.3 µM
Method in brief: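 HeLa cells stably carrying EGFP interrupted by mutant beta-globin intron 2 (IVS2-705) treated 2 days at 37C with compound; 500 nM antisense PNA as control. Correct splicing read as total peak GFP intensity per well by laser-scanning cytometry.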

O=C(c1ccncc1)N1CCC2(CCN(Cc3cc(C(F)(F)F)cc(C(F)(F)F)c3)CC2)CC1
inactive: Potency [1] > 11.4 µM | activity change, negative = inhibition [2] 2.71% | activity, negative = inhibition [3] -0.397% | Potency [4] > 46 µM | Potency [5] | Potency [6] | outcome [7]

O=C(c1csnn1)N1CCC2(CCCN(c3ccccn3)C2)CC1
inactive: Potency [1] > 11.4 µM | activity change, negative = inhibition [2] -4.82% | activity, negative = inhibition [3] 9.35% | Potency [4] > 46 µM | Potency [5] | Potency [6] | outcome [7]

O=C(Nc1cccc(F)c1)N1CCCC2(CCN(C(=O)c3ccco3)CC2)C1
inactive: Potency [1] > 11.4 µM | activity change, negative = inhibition [2] -8.03% | activity, negative = inhibition [3] 0.264% | Potency [4] > 46 µM | Potency [5] | outcome [7]

O=C(Oc1ccccc1)N1CCC2(CC1)CCN(c1ccccn1)CC2
inactive: Potency [1] > 11.4 µM | activity change, negative = inhibition [2] -11.8% | activity, negative = inhibition [3] -7.33% | Potency [4] > 46 µM | Potency [5] | Potency [6] | Potency [8] | outcome [7]

CC(=O)N1CCC2(CCN(Cc3ccc(C#N)cc3)CC2)CC1
inactive: Potency [1] > 11.4 µM | activity change, negative = inhibition [2] -3.09% | activity, negative = inhibition [3] 6.19% | Potency [4] > 46 µM | Potency [5] | Potency [6] | outcome [7]

O=C(c1cccc(F)c1)N1CCC2(CC1)CCN(c1ccccn1)CC2
active: Potency [9] 3.16 µM
inactive: Potency [1] > 11.4 µM | activity change, negative = inhibition [2] -6.05% | activity, negative = inhibition [3] -4.99% | Potency [4] > 46 µM | Potency [5] | Potency [6] | Potency [8] | outcome [7]

O=S(=O)(c1ccccc1)N1CCC2(CCCN(c3ccncc3)C2)CC1
inactive: Potency [1] > 11.4 µM | activity change, negative = inhibition [2] 22.1% | activity, negative = inhibition [3] 9.67% | Potency [4] > 46 µM | Potency [6] | outcome [7]

O=c1c(-c2ccc(Cl)cc2)nc2cnc(N3CCNCC3)nc2n1Cc1ccc(F)cc1
inactive: Potency [1] > 11.4 µM | Potency [11] > 9.22 µM | Potency [4] > 46 µM | Potency [6] | Potency [9] | outcome [7]
active: Potency [10] 15.8 µM

COc1ccccc1CNc1cc(-c2cccc(NS(C)(=O)=O)c2)ncn1
inactive: Potency [1] > 11.4 µM | activity change, negative = inhibition [12] -3.65% | activity, negative = inhibition [3] -1.76% | Potency [11] > 46 µM | Potency [4] > 46 µM | Potency [5] | Potency [6] | activity change, negative = inhibition [13] 33% [at 2.29 µM] | Potency [9] | Potency [14] | outcome [15] | outcome [7]
active: Potency [10] 15.8 µM | Potency [8] 5.01 µM

COCCn1c(=O)c(-c2ccc(OC)cc2)nc2cnc(Oc3cccc(Cl)c3)nc21
inactive: Potency [1] > 11.4 µM | activity change, negative = inhibition [12] -0.562% | activity, negative = inhibition [3] 21.8% | Potency [11] > 9.22 µM | Potency [4] > 46 µM | Potency [5] | Potency [6] | Potency [9] | outcome [7]
active: Potency [10] 6.31 µM | Potency [13] 0.631 µM

COc1cccc(Nc2ncc3nc(-c4ccc(Cl)cc4)c(=O)n(CCC#N)c3n2)c1
inactive: Potency [1] > 11.4 µM | activity, negative = inhibition [3] -26.2% | Potency [11] > 9.22 µM | Potency [4] > 46 µM | Potency [5] | Potency [6] | Potency [9] | outcome [7]
active: Potency [10] 5.01 µM

O=C(c1cccc(F)c1)N1CCC2(CCCN(Cc3cc(C(F)(F)F)cc(C(F)(F)F)c3)C2)CC1
inactive: Potency [1] > 11.4 µM | Potency [10] | activity, negative = inhibition [3] 3.76% | Potency [4] > 46 µM | Potency [6] | Potency [9] | outcome [7]

N#Cc1ccc(CN2CC3(CCN(C(=O)c4ccncc4)CC3)C2)cc1
inactive: Potency [1] > 11.4 µM | activity change, negative = inhibition [2] 9.93% | activity, negative = inhibition [3] 6.61% | Potency [5] | Potency [6] | Potency [9] | outcome [7]
